Out of some 39,000 compounds screened, about 3,300 (8.5%) were called active. The sample as a whole holds a higher share of actives than the screen did.

The test system of the test is HepG2. Kind of test: cytotoxicity call (relative viability < 0.9). The note with it: 10 µM.
Consider `C[C@@H]1CCCCO[C@@H](CN(C)C(=O)NC2CCCCC2)[C@@H](C)CN([C@@H](C)CO)C(=O)c2cc(NC(=O)Nc3ccc(C(F)(F)F)cc3)ccc2O1`, for which the cytotoxicity call was “inactive”.
Consider `COc1ccc(S(=O)(=O)N(C)C[C@H]2OCCCC[C@H](C)Oc3ccc(NS(C)(=O)=O)cc3C(=O)N([C@H](C)CO)C[C@@H]2C)cc1`, for which the cytotoxicity call is “inactive”.
With `C[C@H](CO)N1C[C@H](C)[C@@H](CN(C)Cc2ccccc2)Oc2ccc(NC(=O)Nc3cccc4ccccc34)cc2CC1=O` the entry was “active”; with `CC(C)NC(=O)Nc1cccc2c1O[C@H](CN(C)Cc1ccc(Oc3ccccc3)cc1)[C@@H](C)CN([C@H](C)CO)C2=O`, “inactive”.
`C[C@H](CO)N1C[C@H](C)[C@H](CN(C)Cc2ccc(-c3ccccc3)cc2)Oc2ccc(NC(=O)Nc3ccc4c(c3)OCO4)cc2CC1=O`: the cytotoxicity call is “active”.
To `Nc1cc(=O)nc(N)[nH]1` belongs “inactive”; to `Cc1ccc(S(=O)(=O)N(C)C[C@H]2OCCCC[C@H](C)Oc3ccc(NC(=O)Cc4ccccc4)cc3C(=O)N([C@@H](C)CO)C[C@H]2C)cc1`, “inactive”.
With `COc1c(OC)c2occc2c2oc(=O)ccc12` the entry was “inactive”; with `COc1ccccc1OCC(O)COC(N)=O` (stereo not given), “active”; with `CCOC(=O)N(C)C[C@H]1OCc2cnnn2CCCC(=O)N([C@@H](C)CO)C[C@H]1C`, “inactive”.
To `Cc1ccnc(NC(=O)Cn2cnc3c2c(=O)n(C)c(=O)n3C)n1` belongs “inactive”; to `CC(=O)O.N=C(N)NN=Cc1c(Cl)cccc1Cl`, “inactive”.
Consider `O=C(C[C@@H]1C[C@H]2c3cc(NC(=O)C4CCOCC4)ccc3O[C@H]2[C@H](CO)O1)NCc1cc(F)ccc1F`, for which the cytotoxicity call is “inactive”.
For `Cn1cnc(CCNC(=O)C[C@@H]2CC[C@@H]3[C@H](COC[C@H](O)CN3C(=O)Nc3ccc(Cl)cc3)O2)c1`, the cytotoxicity call is “inactive”.
With `C[C@@H]1CN([C@H](C)CO)C(=O)c2cc(NS(=O)(=O)c3ccccc3)ccc2O[C@H]1CN(C)Cc1ccc(-c2ccccc2)cc1` the entry was “inactive”; with `C[C@H](CO)N1C[C@H](C)[C@H](CN(C)Cc2ccccc2)Oc2ncc(-c3cccc(C(F)(F)F)c3)cc2C1=O`, “inactive”; with `Cc1noc(C)c1S(=O)(=O)N(C)C[C@@H]1OCCCC[C@H](C)Oc2ccc(NC(=O)Nc3ccccc3)cc2C(=O)N([C@@H](C)CO)C[C@H]1C`, “inactive”.
With `O=C(/C=N/O)Nc1ccccc1C(=O)O` the entry was “inactive”; with `Cc1ccc(S(=O)(=O)Nc2ccc3c(c2)C(=O)N([C@@H](C)CO)C[C@H](C)[C@@H](CN(C)C(=O)Cc2ccccc2)OCCCC[C@H](C)O3)cc1`, “inactive”.
For `O=C(NCCCN1CCOCC1)c1ccc(Cl)cc1`, the cytotoxicity call was “inactive”.
With `Cc1noc(C)c1S(=O)(=O)N(C)C[C@H]1Oc2ccc(NC(=O)Nc3ccccc3)cc2CC(=O)N([C@H](C)CO)C[C@@H]1C` the entry was “inactive”; with `C[C@@H]1CN([C@H](C)CO)C(=O)c2cc(NS(C)(=O)=O)ccc2O[C@@H]1CN(C)S(=O)(=O)c1ccc(F)cc1`, “inactive”.
To `COc1ccc(S(=O)(=O)N(C)C[C@H]2Oc3ccc(NS(=O)(=O)c4cccs4)cc3C(=O)N([C@@H](C)CO)C[C@H]2C)cc1` belongs “inactive”; to `C[C@@H]1CN([C@@H](C)CO)C(=O)Cc2cc(NC(=O)Nc3ccc4c(c3)OCO4)ccc2O[C@@H]1CN(C)Cc1ccc(Cl)c(Cl)c1`, “inactive”.
With `CN1C(=O)c2cc(NC(=O)c3ccc(F)c(F)c3)ccc2OC[C@H]2O[C@H](CC(=O)N3CCOCC3)CC[C@H]21` the entry was “inactive”; with `Cc1ccc(S(=O)(=O)N(C)C[C@@H]2Oc3c(NC(=O)C4CC4)cccc3C(=O)N([C@H](C)CO)C[C@@H]2C)cc1`, “inactive”.
In the case of `C[C@@H]1CCCCO[C@H](CN(C)C(=O)Nc2ccc3c(c2)OCO3)[C@H](C)CN([C@@H](C)CO)C(=O)c2cc(NC(=O)NC3CCCCC3)ccc2O1`, the cytotoxicity call is “inactive”.
To `COc1ccc(S(=O)(=O)N(C)C[C@H]2Oc3ccc(NC(=O)CCCN(C)C)cc3C(=O)N([C@@H](C)CO)C[C@@H]2C)cc1` belongs “inactive”.
With `C[C@H](CO)N1C[C@H](C)[C@@H](CN(C)Cc2ccc(C(F)(F)F)cc2)OCCCC[C@H](C)Oc2ccc(NC(=O)C3CCCCC3)cc2C1=O` the entry was “inactive”; with `COc1ccc(-c2cnc3c(c2)C(=O)N([C@H](C)CO)C[C@H](C)[C@@H](CN(C)C(=O)Cc2ccncc2)O3)cc1`, “inactive”; with `C[C@H]1CCCCO[C@@H](CN(C)C(=O)Nc2cccc3ccccc23)[C@@H](C)CN([C@@H](C)CO)C(=O)c2cc(NS(=O)(=O)c3ccc(F)cc3)ccc2O1`, “inactive”.
To `C[C@@H]1CN([C@@H](C)CO)S(=O)(=O)c2ccc(Br)cc2O[C@H]1CN(C)C(=O)Nc1ccc2c(c1)OCO2` belongs “inactive”.
As to `COc1ccc(S(=O)(=O)N(C)C[C@@H]2Oc3ccc(NC(=O)NC(C)C)cc3CC(=O)N([C@H](C)CO)C[C@H]2C)cc1`, the cytotoxicity call was “inactive”.
As for `C[C@H]1CN([C@@H](C)CO)C(=O)c2cccc(NC(=O)c3nc4ccccc4s3)c2O[C@H]1CN(C)C(=O)Nc1ccc(F)cc1`, the cytotoxicity call was “inactive”.
With `C[C@@H]1CN([C@H](C)CO)C(=O)c2cc(NC(=O)Nc3ccc4c(c3)OCO4)ccc2O[C@@H](C)CCCCO[C@@H]1CN(C)Cc1ccc2c(c1)OCO2` the entry was “active”; with `COc1cccc(C#Cc2ccc3c(c2)O[C@H](CN(C)C(=O)c2ccccn2)[C@H](C)CN([C@H](C)CO)S3(=O)=O)c1`, “active”; with `C[C@@H]1CN([C@H](C)CO)C(=O)c2cccc(NS(=O)(=O)c3ccc(F)cc3)c2O[C@@H]1CN(C)S(=O)(=O)c1cccs1`, “inactive”.
To `Cc1ccc(N(c2ccc(C)cc2)c2cccnc2)cc1` belongs “inactive”; to `COc1ccc(NC(=O)N(C)C[C@@H]2OCCCC[C@H](C)Oc3ccc(NS(=O)(=O)c4ccc(F)cc4)cc3C(=O)N([C@@H](C)CO)C[C@@H]2C)cc1`, “inactive”.
With `C[C@@H]1CN([C@H](C)CO)C(=O)c2cccc(NC(=O)NC3CCCCC3)c2O[C@H]1CN(C)Cc1ccc(-c2ccccc2)cc1`, the cytotoxicity call is “inactive”.
To `C[C@@H]1CCCCO[C@H](CN(C)CC2CCCCC2)[C@@H](C)CN([C@H](C)CO)C(=O)c2cc(NS(=O)(=O)c3ccc(Cl)cc3)ccc2O1` belongs “inactive”; to `O=C(C[C@@H]1C=C[C@@H](NC(=O)c2cccnc2)[C@@H](CO)O1)NCCN1CCCCC1`, “inactive”; to `COc1cccc(NC(=O)C[C@@H]2CC[C@H]3[C@@H](COc4ccc(NC(=O)C5CCOCC5)cc4C(=O)N3C)O2)c1`, “inactive”.
Turning to `C[C@@H]1CCCCO[C@@H](CN(C)Cc2ccc(C(F)(F)F)cc2)[C@@H](C)CN([C@H](C)CO)C(=O)c2cc(NS(=O)(=O)c3ccc(F)cc3)ccc2O1`, the cytotoxicity call is “active”.
Turning to `O=C(C[C@@H]1C[C@@H]2c3cc(NC(=O)c4ccc5c(c4)OCO5)ccc3O[C@@H]2[C@H](CO)O1)NCC(F)(F)F`, the cytotoxicity call is “inactive”.
With `Cc1ccc(S(=O)(=O)N(C)C[C@@H]2Oc3ccc(NC(=O)C4CC4)cc3CC(=O)N([C@@H](C)CO)C[C@@H]2C)cc1` the entry was “active”; with `CS(=O)(=O)OCCCCOS(C)(=O)=O` [listing 1 of 2 here], “inactive”.
To `CS(=O)(=O)OCCCCOS(C)(=O)=O` [listing 2 of 2 here] belongs “inactive”.
In the case of `C[C@@H]1CCCCO[C@@H](CN(C)CC2CCCCC2)[C@H](C)CN([C@H](C)CO)C(=O)c2cc(NC(=O)c3ccccc3)ccc2O1`, the cytotoxicity call was “inactive”.
With `COc1ccc(S(=O)(=O)Nc2ccc3c(c2)C(=O)N([C@@H](C)CO)C[C@H](C)[C@H](CN(C)Cc2ccc(C(=O)O)cc2)OCCCC[C@@H](C)O3)cc1` the entry was “inactive”; with `Cn1sc(=O)n(Cc2ccccc2)c1=O`, “inactive”.
For `COc1ccc(CN(C)C[C@H]2Oc3ccc(NC(=O)Cn4cnnn4)cc3CC(=O)N([C@H](C)CO)C[C@@H]2C)cc1`, the cytotoxicity call was “inactive”.
To `CC(C)=CCCC(C)=CCC1=C(C)C(=O)c2ccccc2C1=O` belongs “inactive”; to `C[C@@H]1CN([C@@H](C)CO)C(=O)c2cc(NC(=O)Nc3cccc4ccccc34)ccc2O[C@@H](C)CCCCO[C@@H]1CN(C)S(=O)(=O)c1ccc(F)cc1`, “inactive”.
With `CC(C)NC(=O)Nc1ccc2c(c1)CC(=O)N([C@@H](C)CO)C[C@@H](C)[C@H](CN(C)C(=O)Nc1ccc3c(c1)OCO3)O2` the entry was “inactive”; with `COc1ccc(NC(=O)Nc2ccc3c(c2)C(=O)N([C@H](C)CO)C[C@H](C)[C@@H](CN(C)S(=O)(=O)c2ccc(OC)cc2)OCCCC[C@@H](C)O3)cc1`, “inactive”.
For `N[C@@H](C(=O)O)c1ccc(C(=O)O)c(O)c1`, the cytotoxicity call was “inactive”.
To `C[C@H]1CCCCO[C@H](CN(C)C(=O)CCC(F)(F)F)[C@@H](C)CN([C@@H](C)CO)C(=O)c2cc(NC(=O)Cc3ccccc3)ccc2O1` belongs “active”; to `Cc1ccc(S(=O)(=O)Nc2ccc3c(c2)C(=O)N([C@H](C)CO)C[C@@H](C)[C@H](CN(C)C(=O)Nc2ccc(F)cc2)OCCCC[C@H](C)O3)cc1`, “active”; to `COc1ccc([Si](C)(C)[C@H]2[C@H](CC(=O)N3CCC[C@H]3CO)O[C@@]3(C(=O)N(Cc4cccc(N5C(=O)COc6ccccc65)c4)c4ccccc43)[C@@H]2C)cc1`, “inactive”.
To `CCC(=O)N[C@H]1CC[C@H](CC(=O)OC)O[C@@H]1CO` belongs “inactive”; to `COc1cccc(NC(=O)N(C)C[C@H]2Oc3ncc(Br)cc3C(=O)N([C@H](C)CO)C[C@H]2C)c1`, “inactive”; to `Cc1noc(C)c1S(=O)(=O)Nc1ccc2c(c1)C(=O)N([C@H](C)CO)C[C@H](C)[C@@H](CN(C)Cc1ccc3c(c1)OCO3)O2`, “inactive”.
To `COc1ccc(NC(=O)N(C)C[C@@H]2Oc3ncc(-c4cccc(C(F)(F)F)c4)cc3C(=O)N([C@H](C)CO)C[C@@H]2C)cc1` belongs “inactive”.
`CC(=O)OC[C@H]1O[C@H](C/C=N/O[C@H](C)c2cn([C@@H]3COC[C@H]3O)nn2)C=C[C@@H]1OC(C)=O`: the cytotoxicity call is “inactive”.
To `C[C@H]1CN([C@@H](C)CO)C(=O)Cc2cc(NC(=O)CCCN(C)C)ccc2O[C@@H]1CN(C)Cc1ccc(Oc2ccccc2)cc1` belongs “active”; to `N[C@H]1CCC[C@@H]1Cc1ccc(F)cc1`, “inactive”.
With `Cc1ccc(-c2ccc3c(c2)O[C@H](CN(C)C(=O)NC(C)C)[C@H](C)CN([C@@H](C)CO)S3(=O)=O)cc1`, the cytotoxicity call was “inactive”.
With `CC(C)NC(=O)N(C)C[C@H]1Oc2c(NS(=O)(=O)c3ccccc3)cccc2C(=O)N([C@H](C)CO)C[C@H]1C` the entry was “active”.
As for `C[C@@H]1CN([C@H](C)CO)C(=O)c2cc(NC(=O)Nc3ccc(C(F)(F)F)cc3)ccc2O[C@@H](C)CCCCO[C@@H]1CN(C)Cc1ccc2c(c1)OCO2`, the cytotoxicity call is “active”.

Values taken from the antibiotic and cytotoxicity screens of Wong et al. (2023).
